From PubChem BioAssay
A selection: hits, their analogues and other compounds. The true share with any hit is near 2.4%.
PREPL inh: human PREPL enzyme inhibition; inhibition, % at 5.96 µM; 0.68% of 320,000 active; recombinant PREPL, fluorescence polarization activity-based probe; Q4J6C6; AID 2751; in the data active = inhibition above about 43%
NadD block: inhibitors of Staphylococcus aureus NadD. purified NadD enzyme, colorimetric absorbance read-out. inhibition, % at 20 µM. 0.78% of 360,000 active; in the data active = inhibition above about 26%
PP1 inh: PP1-alpha (human) inhibition in PP5 counter-screen. purified PP1alpha, OMFP fluorescence. inhibition, % at 6.7 µM. 0.9% of 320,000 active. P62136;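 active = inhibition above the mean inhibition of all tested compounds plus 3 SD, computed separately for each screening campaign, cut at about 15% in these data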
PP5 primary: inhibitors of human protein phosphatase 5 (PP5); inhibition, % at 6.7 µM; purified PP5c, OMFP substrate fluorescence; P53041; 0.18% of 320,000 active;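 active = inhibition above the campaign's mean inhibition across all tested compounds plus 3 SD, cut at about 9.5% in these data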
Target sequence (P53041 whole entry, looked up): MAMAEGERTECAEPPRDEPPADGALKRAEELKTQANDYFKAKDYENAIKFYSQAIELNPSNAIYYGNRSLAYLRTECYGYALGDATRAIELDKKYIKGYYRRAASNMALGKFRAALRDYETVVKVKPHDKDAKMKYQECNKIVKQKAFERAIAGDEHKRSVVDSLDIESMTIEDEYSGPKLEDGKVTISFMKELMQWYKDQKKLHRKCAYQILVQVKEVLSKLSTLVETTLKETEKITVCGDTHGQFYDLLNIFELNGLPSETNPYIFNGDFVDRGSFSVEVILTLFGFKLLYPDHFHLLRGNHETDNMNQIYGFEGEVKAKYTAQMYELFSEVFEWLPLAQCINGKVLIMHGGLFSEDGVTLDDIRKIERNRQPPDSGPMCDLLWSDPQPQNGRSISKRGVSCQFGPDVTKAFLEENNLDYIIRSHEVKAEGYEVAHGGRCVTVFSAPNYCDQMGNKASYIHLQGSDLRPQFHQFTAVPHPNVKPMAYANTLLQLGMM
Rpn11 block: blocks the human proteasome subunit Rpn11. human 26S proteasome, Ub4-pepOG fluorescence polarization; 20S core pre-blocked with epoxomicin. inhibition, % at 20 µM. 0.59% of 360,000 active. AID 588493;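 active = inhibition at 20 µM, scaled to each plate's controls, above about 33%, limit read from the data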
Rpn11 inh conf: confirmation of human proteasome Rpn11 inhibitors; shares compounds with Rpn11 block; inhibition, % at 20 µM; purified human 26S proteasome, Ub4-pepOG fluorescence polarization; proteasome pretreated with epoxomicin; 29% of 1,900 active
MMP-2 counter: blocks human MMP-2, flagging nonselective RPN11 hits; shares compounds with Rpn11 block; recombinant MMP-2, FRET peptide cleavage fluorescence; inhibition, % at 20 µM; 4% of 1,900 active; AID 602330;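 also: human MMP-2 activated beforehand with APMA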
Thrombin FP: counter-screen for RPN11 inhibitors: inhibition of bovine thrombin. shares compounds with Rpn11 block. bovine thrombin cleavage of Ub4-pepOG, fluorescence polarization. inhibition, % at 20 µM. 13% of 1,900 active. AID 602333;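 active = mean inhibition at least 40% at 20 µM, or signal 3 deviations below plate average, so some actives read negative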
Hits are given with their value. Rule as the data show it, unless noted: active = inhibition above about 40%; inactive = the rest.

How did COC(=O)c1c(-c2cccnc2)csc1NC(=O)c1ccc2c(c1)OCO2 do in these assays?
PREPL inh: inactive; NadD block: inactive; PP1 inh: inactive; PP5 primary: inactive; Rpn11 block: 52; Rpn11 inh conf: 52; MMP-2 counter: inactive; Thrombin FP: inactive

Results for CCOc1cc(/C=C2\SC(=S)N(NS(=O)(=O)c3ccc(C)cc3)C2=O)ccc1O ?
PREPL inh: inactive; NadD block: inactive; PP1 inh: inactive; PP5 primary: inactive; Rpn11 block: 85; Rpn11 inh conf: 69; MMP-2 counter: inactive; Thrombin FP: 57

Results for CCOC(=O)Cc1csc(NC(=O)c2cc(=O)c3ccccc3o2)n1 ?
PREPL inh: inactive; NadD block: inactive; PP1 inh: inactive; PP5 primary: inactive; Rpn11 block: inactive

What do the screens show for `O=C1CSC(=S)N1N=Cc1ccc(Cl)s1`?
NadD block: inactive; Rpn11 block: 59; Rpn11 inh conf: 41; MMP-2 counter: inactive; Thrombin FP: inactive

Results for COc1ccc(-c2cc(C(=O)Nc3ccc(Br)cc3)no2)cc1 ?
PREPL inh: inactive; NadD block: inactive; PP1 inh: inactive; PP5 primary: inactive; Rpn11 block: 59; Rpn11 inh conf: inactive; MMP-2 counter: inactive; Thrombin FP: inactive

What do the screens show for `O=C(Nc1ccc2c(c1)CCC2)c1ccc(Br)o1`?
PREPL inh: inactive; NadD block: inactive; PP1 inh: inactive; PP5 primary: inactive; Rpn11 block: 96.7; Rpn11 inh conf: inactive; MMP-2 counter: inactive; Thrombin FP: inactive

What do the screens show for `COC(=O)c1ccc(Oc2nc(C(N)=O)cc(-c3ccccc3)n2)cc1`?
PREPL inh: inactive; NadD block: inactive; PP1 inh: inactive; PP5 primary: inactive; Rpn11 block: 68.0; Rpn11 inh conf: inactive; MMP-2 counter: inactive; Thrombin FP: inactive

How did [O-]/[N+](=C/c1ccc(F)cc1)c1ccccc1 do in these assays?
PREPL inh: inactive; NadD block: inactive; PP1 inh: inactive; PP5 primary: inactive; Rpn11 block: inactive

What do the screens show for `Cc1ccc(C)n1-c1ccc(C(=O)/C=C/N(C)C)cc1`?
PREPL inh: inactive; NadD block: inactive; PP1 inh: 16; PP5 primary: inactive; Rpn11 block: 50; Rpn11 inh conf: inactive; MMP-2 counter: inactive; Thrombin FP: inactive

Results for O=C(O)CCN1C(=O)/C(=C2\C(=O)N(Cc3ccccc3Cl)c3ccccc32)SC1=S ?
NadD block: inactive; Rpn11 block: inactive

What do the screens show for `CCCCC(=O)N(Cc1ccc(F)cc1)C1CCS(=O)(=O)C1` (stereo not drawn)?
PREPL inh: inactive; NadD block: inactive; PP1 inh: inactive; PP5 primary: inactive; Rpn11 block: 36; Rpn11 inh conf: inactive; MMP-2 counter: inactive; Thrombin FP: inactive

How did CCn1cc(C(=O)O)c(=O)c2cc(F)c(N3CCN(C(=S)NC(=O)c4ccc(F)cc4)CC3)cc21 do in these assays?
PREPL inh: inactive; NadD block: inactive; PP1 inh: inactive; PP5 primary: inactive; Rpn11 block: inactive

What do the screens show for `Oc1ccccc1N=Nc1nc(-c2ccccc2)c(-c2ccccc2)[nH]1`?
PREPL inh: inactive; NadD block: 35; PP1 inh: 17; PP5 primary: inactive; Rpn11 block: 54; Rpn11 inh conf: inactive; MMP-2 counter: inactive; Thrombin FP: inactive

Results for CCCCCNc1nc(NCCCO)c(C#N)c2c1CN(C)CC2 ?
PREPL inh: inactive; NadD block: inactive; PP1 inh: inactive; PP5 primary: inactive; Rpn11 block: inactive

How did NC(=O)C(=O)N/N=C/c1c2ccccc2cc2ccccc12 do in these assays?
PREPL inh: inactive; NadD block: inactive; PP1 inh: inactive; PP5 primary: inactive; Rpn11 block: 41.1; Rpn11 inh conf: inactive; MMP-2 counter: inactive; Thrombin FP: inactive

Results for COc1ccccc1C(=O)NC(CCSC)C(=O)NNC(=O)c1ccncc1 (stereo not drawn) ?
PREPL inh: inactive; NadD block: inactive; PP1 inh: inactive; PP5 primary: inactive; Rpn11 block: inactive

Results for CCNC(=O)/C(C#N)=C/c1c(N2CCN(c3ccccc3)CC2)nc2c(C)cccn2c1=O ?
PREPL inh: inactive; NadD block: inactive; PP1 inh: inactive; PP5 primary: inactive; Rpn11 block: inactive

How did COC(=O)c1ccsc1NC(=O)CCS(=O)(=O)c1ccc(Cl)cc1 do in these assays?
PREPL inh: inactive; NadD block: inactive; PP1 inh: inactive; PP5 primary: inactive; Rpn11 block: inactive

How did O=C(O)CCCN1C(=O)/C(=C\c2ccc(-c3nc4ccccc4s3)o2)SC1=S do in these assays?
PREPL inh: inactive; NadD block: inactive; PP1 inh: inactive; PP5 primary: inactive; Rpn11 block: 159; Rpn11 inh conf: 70; MMP-2 counter: inactive; Thrombin FP: inactive

How did COC(=O)C(Sc1ccc(Cl)cc1)C1SC(=S)N(Cc2ccccc2)C1=O (stereo not drawn) do in these assays?
NadD block: inactive; Rpn11 block: 55.5; Rpn11 inh conf: inactive; MMP-2 counter: inactive; Thrombin FP: inactive

What do the screens show for `Cc1ccc(C)c(C(=O)CCC(=O)OCn2nnc3ccccc3c2=O)c1`?
PREPL inh: inactive; NadD block: inactive; PP1 inh: inactive; PP5 primary: inactive; Rpn11 block: inactive

Results for CN(c1ccccc1)S(=O)(=O)c1nnc(NC(=O)C2CCCCC2)s1 ?
PREPL inh: inactive; NadD block: inactive; PP1 inh: inactive; PP5 primary: inactive; Rpn11 block: inactive

How did CC(C)(C(=O)N1CCC1(C)C(=O)NS(=O)(=O)c1cccc(Cl)c1)c1ccccc1 (stereo not drawn) do in these assays?
NadD block: inactive; Rpn11 block: inactive

Results for Cc1cccc(NC(=O)Nc2cc(C)cc(C)n2)c1 ?
PREPL inh: inactive; NadD block: inactive; PP1 inh: inactive; PP5 primary: inactive; Rpn11 block: inactive

How did COc1cc(/C=C2\N=C3CCCCCN3C2=O)ccc1O do in these assays?
PREPL inh: inactive; NadD block: inactive; PP1 inh: inactive; PP5 primary: inactive; Rpn11 block: 152.0; Rpn11 inh conf: 88.3; MMP-2 counter: inactive; Thrombin FP: 67.0

How did COc1ccc(CCOC(=O)c2ccc(NC(=O)CC#N)cc2)cc1 do in these assays?
PREPL inh: inactive; NadD block: inactive; PP1 inh: inactive; PP5 primary: inactive; Rpn11 block: inactive
